Measured values reported in PubChem BioAssay AID504652 (National Center for Advancing Translational Sciences (NCATS), 2011).
Out of some 360,000 compounds screened, about 11,000 (3.1%) were called active. Many of the other results were omitted from the sample, so actives are more common in it than they were. Values without a mark were called inactive. No stated cut-off is given here; in the data, active means activity change below about -30%; inactive means the rest. Square brackets hold non-standard residues; d marks the D form. Peptide text beside a SMILES is read from it. * marks the point of attachment. PhAc = O=C(Cc1ccccc1)*

These compounds were tested against D(1A) dopamine receptor (Homo sapiens) (UniProt P21728) (assay: Antagonist of Human D 1 Dopamine Receptor: qHTS). Settings: HEK293 TREx D1 cells, calcium flux, dopamine EC80; at 10 µM; active compounds read low.
Sequence of D(1A) dopamine receptor (Homo sapiens) (P21728 whole entry, looked up): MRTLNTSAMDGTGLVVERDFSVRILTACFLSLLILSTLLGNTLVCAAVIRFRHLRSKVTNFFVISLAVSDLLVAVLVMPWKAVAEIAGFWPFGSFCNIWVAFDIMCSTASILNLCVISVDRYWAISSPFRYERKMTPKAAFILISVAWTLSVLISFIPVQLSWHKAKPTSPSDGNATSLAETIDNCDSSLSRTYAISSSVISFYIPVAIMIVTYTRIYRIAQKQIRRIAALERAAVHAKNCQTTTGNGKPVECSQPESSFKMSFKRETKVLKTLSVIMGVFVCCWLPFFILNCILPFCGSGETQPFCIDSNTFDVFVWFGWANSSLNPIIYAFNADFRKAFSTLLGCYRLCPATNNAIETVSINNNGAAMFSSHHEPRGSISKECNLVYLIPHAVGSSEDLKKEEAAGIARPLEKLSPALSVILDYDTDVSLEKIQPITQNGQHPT
Method in brief: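 Using tetracycline-induced force-coupled D1 Hek293 cells and a calcium dye, signals were followed for 180 s after compound, then for 180 s after EC80 dopamine, to detect inhibitors.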
On the % scale 0 is the no-effect control and ±100 the full control effect.

Compound	activity change, negative = inhibition
COc1ccc(C)cc1S(=O)(=O)NC1CCCCC1	2.79%
CCS(=O)(=O)N1CCc2cc(C(=O)NCc3ccc(OC)cc3)ccc21	1.59%
Cc1ccc(CCNC(=O)Cn2c(-c3cccs3)cc3cc(F)ccc32)cc1	-40.1% (active)
COc1cc(NC(=O)Cn2nc(-c3ccc(C)c(C)c3)ccc2=O)cc(OC)c1	-2.73%
CCc1ccc(NC(=O)CCS(=O)(=O)c2cc3c(cc2Cl)NC(=O)CO3)cc1	-16.7%
CCOc1ccccc1CNC(=O)c1ccc2c(c1)nc1n2CCC(C)C1 (configuration not stated)	-12.2%
COc1ccccc1NC(=O)Cn1cnc2ccc(S(=O)(=O)N3CCC(C)CC3)cc2c1=O	0.0222%
CCc1cccc(NC(=O)c2cnc(N3CCOCC3)c3ccccc23)c1	-4.31%
CSc1ccc(C2C(C(=O)Nc3ccccc3)=C(C)Nc3nc4ccccc4n32)cc1 (configuration not stated)	3.8%
CCn1cc(/C=C(\NC(=O)c2cc(OC)c(OC)c(OC)c2)C(=O)N2CCN(C)CC2)c2ccccc21	3.95%
CN(C)S(=O)(=O)c1cccc(NC(=O)Cc2ccsc2)c1	-5.36%
Cc1ccc(CNC(=O)c2cc(-c3ccccc3C)n(CC3CC(c4cccc([N+](=O)[O-])c4)=NO3)n2)cc1 (configuration not stated)	-15.8%
Cc1ccc2c(c1)c1c(c(=O)n(-c3ccccc3)c(=O)n1CC(=O)c1ccc(Cl)cc1)n2C	-16%
COc1ccccc1NC(=O)c1cc(S(=O)(=O)NCCc2ccccc2)ccc1F	-14.3%
COc1ccc2[nH]c(C)c(CCN(Cc3cccs3)C(=S)Nc3ccccc3OC)c2c1	-1.49%
CS(=O)(=O)N1CCN(c2ccc(C(=O)NC3C4CC5CC(C4)CC3C5)cc2[N+](=O)[O-])CC1 (configuration not stated)	-9.31%
Cn1cc(S(=O)(=O)Nc2ccc(Cl)cc2Cl)c(=O)n(C)c1=O	1.88%
CC(=O)NC1=NN(C(C)=O)C(C)(c2ccc(C)cc2)S1 (configuration not stated)	22.7%
CCC(CC)c1nnc(NC(=O)c2nn(C)c(=O)c3ccccc23)s1	0.594%

Compound	activity change, negative = inhibition
COC(=O)c1scc(-c2ccccc2)c1S(=O)(=O)Nc1ccccc1	-7.67%
CCCCNc1ccc(-c2nc(-c3ccncc3)no2)cc1[N+](=O)[O-]	10.8%
Cc1cccc(NC(=O)Cn2c(C(F)(F)F)nc3ccccc32)c1C	-9.8%
OCCn1c(-c2ccccc2)csc1=Nc1ccccc1	-45.5% (active)
COc1ccc(-n2ccnc(NCCc3ccc(Cl)cc3)c2=O)cc1OC	-3.67%
S=C(Nc1ccc(Br)cc1)NC1CCN(Cc2ccccc2)CC1	-68.5% (active)
COc1ccc(Cl)cc1NC(=O)CCC(=O)c1ccc(C)cc1	0.782%
COc1ccc(SCc2cc(=O)c3ccc(C)c(C)c3[nH]2)cc1	7.95%
CCc1ccc(Sc2cc(C(=O)NCCCOC(C)C)c3ccccc3n2)cc1	9.99%
O=C(NCc1ccc(Cl)cc1)c1ccc2c(c1)nnn2C1CCCC1	-8.94%
CCCNC(=O)c1ccc(N2CCC3(CC2)CC(c2ccc(Cl)cc2)=NO3)c([N+](=O)[O-])c1	-31.3% (active)
Cc1nn(C)c(C)c1NS(=O)(=O)c1ccc(OC(F)(F)F)cc1	-90.7% (active)
Cc1ccc(Cl)cc1NC(=O)COC(=O)CC(C)(C)C	4.47%
NS(=O)(=O)c1ccc2nc(NC(=O)C3=COCCO3)sc2c1	1.85%
C#CCOCCOCCOCCNc1nc(N2CCN(C(=O)[C@H](CCC(=O)O)n3cc(C(N)CO)nn3)CC2)nc(N2CCN(C(=O)[C@H](CCCCN)n3cc(C(N)CC(C)C)nn3)CC2)n1 (some centres not stated)	-32.3% (active)
Cc1nc(N)[nH]c(=O)c1Oc1cccc(C(F)(F)F)c1	7.25%
CSc1nc(=O)c2c(n1C)NC(=O)CC2c1ccccc1OC(C)C (configuration not stated)	2.77%
CC(=O)O[C@H]1CC[C@@]2(C)[C@@H](CC[C@@H]3[C@@H]2CC[C@]2(C)[C@@H](C(C)(C)O)C[C@@H]32)C1	-15.9%
COc1ccccc1NC(=O)CN1C(=O)c2ccccc2Sc2ccc(C(=O)N3CCCC3)cc21	9.27%

Compound	activity change, negative = inhibition
Cc1ccc(CCNC(=O)c2ccc(CNS(=O)(=O)c3ccc(C)cc3)cc2)cc1	-6.27%
CCC(=O)N1c2ccccc2CC1C(=O)N1CCN(c2cccc(OC)c2)CC1 (configuration not stated)	-5.92%
CC(C)(C)n1nc2c(c1NC(=O)c1cc3ccccc3o1)CSC2	6.7%
COc1ccc(Nc2ncc(C(=O)Nc3cc(C)ccc3OC)c3ccccc23)cc1	-5.45%
CC(=O)NC1=NN(C(C)=O)C(C)(c2ccc(Cl)s2)S1 (configuration not stated)	2.68%
COc1ccccc1CN(C)C(=O)c1cc2ccccc2o1	-35.2% (active)
CCOC(=O)c1ccc(NNC(C)=O)c([N+](=O)[O-])c1	-8.63%
CCC(=O)N1CCc2cc(S(=O)(=O)NC(C(=O)N3CCc4ccccc4C3)C(C)C)ccc21 (configuration not stated)	-32.3% (active)
CCN(CC)c1cc(NC2CCCCC2)c2c3c(onc13)-c1ccccc1C2=O	8.94%
CCOc1ccc(NC(=O)N(CC(C)C)CC(C)C)cc1	-10.6%
CC(C)C[C@@H](NC(=O)[C@H]1CCCN1C(=O)Cc1ccccc1)C(N)=O (PhAc-[dP]-[dL]-NH2)	30%
COc1ccc(-c2noc(-c3ccc(N4CCN(c5ccccc5)CC4)c([N+](=O)[O-])c3)n2)cc1OC	-6.01%
CCOC(=O)c1cc(NC(=O)c2ccc(Cl)cc2)c(=O)oc1-c1ccccc1	-34.6% (active)
O=C(NCc1ccccc1Cl)c1cccn1-c1nnc(N2CCCCC2)s1	-10.7%
CCCCN1C(=O)C(C)=C(C)C1OCCc1ccc(OC)c(OC)c1 (configuration not stated)	2.6%
CCOc1ccc(C2C(C(=O)Nc3ccc(Cl)cc3)=C(C)Nc3nc(C(F)(F)F)nn32)cc1 (configuration not stated)	10.7%
COC(=O)c1ccc(NC(=O)c2cccc3c2C(=O)N(C2CCCCC2)C3)cc1	-12%
CC(C)Oc1ccc(NC(=O)c2cc3ccccc3o2)cc1	-61.7% (active)
O=C(COC(=O)C1CC2C=CC1C2)Nc1ccccc1 (configuration not stated)	-18.1%
